These results are taken from PubChem BioAssay.

Values joined by “and” are separate entries in the source; they are usually repeats but may differ in a detail not shown here. Equal values may be shown once. Active and inactive are the calls of the source.

Experiment [1] has as its system Human papillomavirus type 1a protein E7 (residues 44-93). Nature of the experiment: small molecules binding HPV E7 44-93 – biochemical, small-molecule microarray, residues 44-93, 635 nm fluorescence, primary screen (AID 1108).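 Also: E7 fragment applied at 1 µg/mL in TBST for 1 h at 4 C; score combines spot fluorescence with its signal to noise ratio.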 The note with it: fluorescence 635 nm, higher = more signal.
A short description of experiment [2]: hepatitis C replication reporter changes, two-sided – Huh7 cells, luciferase reporter, HCV replication inhibitor project, primary screen (AID 1109).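 Also: huh7 hepatoma cells harbouring a luciferase neomycin HCV replicon reporter; luciferase luminescence as measure of HCV replicon replication; test concentration not given here.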 The note with it: Huh7 HCV replicon luciferase reporter, 48 h; higher = more signal.
Experiment [3] addresses Left-right determination factor 2 (Homo sapiens) (UniProt O00292). Nature of the experiment: small molecules binding LEFTY2 protein – biochemical, small-molecule microarray, 635 nm fluorescence scan, primary screen (AID 1110). The note with it: higher = more signal.
The target in experiment [4] is Calmodulin-1 (Homo sapiens) (UniProt P0DP23). Nature of the experiment: small molecules binding calmodulin-1 with EGTA – biochemical, small-molecule microarray, Cy5-labelled CALM1, profiling panel (AID 1111).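 Also: labelled calmodulin applied in Tris saline Tween buffer holding calcium plus EGTA and DTT.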 The following applies: Cy5-CALM1 binding fluorescence, higher = more signal.
The target is the same in experiment [5]. Briefly: small molecules binding Ca-loaded calmodulin-1 – biochemical, small-molecule microarray, Cy5-labelled CALM1, plus calcium, artefact control for SMM control-protein annotation, profiling panel (AID 1112).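 Also: score merges spot fluorescence with signal to noise from triplicate slides.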 The note with it: Cy5-CALM1 binding fluorescence, higher = more signal.
Experiment [6] in a line: probe aWnt5a binding to arrayed compounds – biochemical, biotinylated probe, 635/667 nm fluorescence, primary screen (AID 1113).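 Also: score merges 667 nm fluorescence intensity with signal-to-noise per printed feature.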 The note with it: small-molecule microarray, higher = more signal.
Experiment [7] in a line: probe aShh binding to arrayed compounds – biochemical, biotinylated probe, 635/667 nm fluorescence, primary screen (AID 1114).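 Also: probe is biotin-labelled aShh protein from a stem cell growth factor screen; measures binding of labelled protein to compounds printed on the slide; score merges feature fluorescence at 667 nm with signal-to-noise.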 The note with it: small-molecule microarray, higher = more signal.
Experiment [8] is described as follows: probe aNog binding to arrayed compounds – biochemical, biotinylated probe, 635/667 nm fluorescence, primary screen (AID 1115).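 Also: probe is biotinylated aNog protein used at 0.15 µg/mL for 1 h at 4 C; z-score combines 667 nm fluorescence of each spot with its signal to noise.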 The following applies: small-molecule microarray, higher = more signal.
Experiment [9] concerns the target Torsin-1A-interacting protein 1 (Homo sapiens) (UniProt Q5JTV8). Briefly: compound microarray binding of lysate hLAP1 – cell lysate, small-molecule microarray, COS7 lysate, 635/667 nm fluorescence, primary screen (AID 1116). The note with it: 635 nm fluorescence, higher = more signal.
For experiment [10], the target named is Alpha-bungarotoxin (Bungarus multicinctus) (UniProt P60615). Nature of the experiment: compounds binding labelled alpha-BTX control protein – biochemical, small-molecule microarray, Alexa647 label, 635/667 nm fluorescence, artefact control for SMM control protein annotation, profiling panel (AID 1117). The note with it: alpha-BTX-A647 binding fluorescence, higher = more signal.

The target in a further experiment is Albumin (Bos taurus) (UniProt P02769). Nature of the experiment: compounds binding labelled BSA control protein – biochemical, small-molecule microarray, Alexa647 label, 635/667 nm fluorescence, artefact control for SMM control protein annotation, profiling panel (AID 1118).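 Also: score merges 667 nm emission intensity and signal-to-noise per printed compound spot.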 The following applies: BSA-A647 binding, fluorescence 635 nm, higher = more signal.
Experiment [11] is described as follows: probe aXIP binding to arrayed compounds – biochemical, NeuroSMM set, 635/667 nm fluorescence, primary screen (AID 1119).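 Also: probe is the protein aXip251-270 applied at 1 µg/mL to compound-printed slides; binding of probe to printed compounds measured as 667 nm fluorescence plus signal to noise.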 The note with it: small-molecule microarray, higher = more signal, called active from +8 up or from −8 down.
Experiment [12] in a line: probe aNOTCH3 binding on compound microarray – biochemical, small-molecule microarray, 635/667 nm fluorescence, primary screen (AID 1120).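 Also: probe is a biotin-tagged antibody raised against NOTCH3 rather than NOTCH3 protein; score merges spot fluorescence near 667 nm with spot signal to noise.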 The note with it: higher = more signal.
Experiment [13] is described as follows: probe aNOTCH2 binding on compound microarray – biochemical, small-molecule microarray, 635/667 nm fluorescence, primary screen (AID 1121).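 Also: score merges feature fluorescence read at 667 nm with its signal to noise.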 The following applies: higher = more signal.
Experiment [14] has as its target Carbonic anhydrase 2 (Homo sapiens) (UniProt P00918). Briefly: compounds binding carbonic anhydrase 2 – biochemical, small-molecule microarray, Alexa647-labelled CAII, profiling panel (AID 1122). The note with it: CAII-A647 binding fluorescence, higher = more signal.
The nature of experiment [15]: COS7 lysate on small-molecule microarray, probe aHis, 635 nm (AID 1123).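 Also: z-score combines 667nm fluorescence intensity with signal-to-noise per printed compound spot.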 The note with it: COS7 cell lysate, fluorescence, higher = more signal.
A short description of experiment [16]: probe aLAP1 signal on lysate-treated microarray – cell lysate, small-molecule microarray, COS7 lysate, primary screen (AID 1124).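 Also: lysate comes from COS7 cells expressing LAP1 and is applied at 0.3 µg/mL; score merges spot fluorescence near 667 nm with signal-to-noise over triplicate slides.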 The following applies: probe aLAP1, fluorescence, higher = more signal.
A further experiment deals with Sam68 (KHDRBS1). Nature of the experiment: compounds binding KHDRBS1 protein – biochemical, small-molecule microarray, 635 nm fluorescence, primary screen (AID 1125).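 Also: score merges 667 nm channel intensity with signal to noise over triplicate slides.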 The note with it: higher = more signal.
Experiment [17] concerns Chordin-like protein 2 (CHRDL2). Nature of the experiment: compounds binding chordin-like 2 – biochemical, small-molecule microarray, 635 nm fluorescence, primary screen (AID 1126).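 Also: printed compound slides probed with Chrdl2 protein at 4 µg/mL for 1 h at 4 C; score merges 667 nm emission intensity with signal to noise over three replicate slides.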 The following applies: fluorescence 635 nm, higher = more signal.
In experiment [18] the target is Concanavalin-A (Canavalia ensiformis) (UniProt P02866). Nature of the experiment: compounds binding concanavalin A lectin – biochemical, small-molecule microarray, Alexa647 label, 635 nm, artefact control for SMM control protein annotation, primary screen (AID 1127).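 Also: z combines 667 nm emission intensity with signal-to-noise across three replicate slides.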 The following applies: ConA-A647 binding fluorescence, higher = more signal.
Sequence of Concanavalin-A (Canavalia ensiformis) (P02866 whole entry, looked up): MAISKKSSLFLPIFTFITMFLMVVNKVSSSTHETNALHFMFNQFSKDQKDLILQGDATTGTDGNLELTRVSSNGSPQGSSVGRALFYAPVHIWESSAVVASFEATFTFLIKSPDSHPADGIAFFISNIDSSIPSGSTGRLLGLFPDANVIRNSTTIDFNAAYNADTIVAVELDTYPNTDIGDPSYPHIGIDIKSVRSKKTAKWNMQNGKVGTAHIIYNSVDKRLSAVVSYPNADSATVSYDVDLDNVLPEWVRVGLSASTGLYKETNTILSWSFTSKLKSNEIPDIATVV

Sequence of Torsin-1A-interacting protein 1 (Homo sapiens) (Q5JTV8 whole entry, looked up): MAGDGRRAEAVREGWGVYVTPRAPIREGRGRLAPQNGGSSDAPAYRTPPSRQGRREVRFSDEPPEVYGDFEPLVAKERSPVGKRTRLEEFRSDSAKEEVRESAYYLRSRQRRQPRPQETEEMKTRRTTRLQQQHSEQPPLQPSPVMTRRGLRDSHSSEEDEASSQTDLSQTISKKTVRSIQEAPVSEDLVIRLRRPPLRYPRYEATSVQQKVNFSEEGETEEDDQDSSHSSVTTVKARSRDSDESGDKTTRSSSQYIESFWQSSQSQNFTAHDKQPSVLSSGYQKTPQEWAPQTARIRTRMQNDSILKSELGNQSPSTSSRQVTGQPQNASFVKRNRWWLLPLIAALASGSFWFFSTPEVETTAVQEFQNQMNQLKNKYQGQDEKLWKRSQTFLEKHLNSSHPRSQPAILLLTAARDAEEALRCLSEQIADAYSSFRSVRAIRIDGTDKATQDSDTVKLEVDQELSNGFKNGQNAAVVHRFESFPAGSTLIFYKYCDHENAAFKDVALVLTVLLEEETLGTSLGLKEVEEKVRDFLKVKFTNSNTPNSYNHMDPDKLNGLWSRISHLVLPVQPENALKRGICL
Sequence of Alpha-bungarotoxin (Bungarus multicinctus) (P60615 whole entry, looked up): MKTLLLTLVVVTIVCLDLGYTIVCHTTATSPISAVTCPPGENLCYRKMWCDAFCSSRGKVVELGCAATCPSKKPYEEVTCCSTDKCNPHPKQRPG
Sequence of Left-right determination factor 2 (Homo sapiens) (O00292 whole entry, looked up): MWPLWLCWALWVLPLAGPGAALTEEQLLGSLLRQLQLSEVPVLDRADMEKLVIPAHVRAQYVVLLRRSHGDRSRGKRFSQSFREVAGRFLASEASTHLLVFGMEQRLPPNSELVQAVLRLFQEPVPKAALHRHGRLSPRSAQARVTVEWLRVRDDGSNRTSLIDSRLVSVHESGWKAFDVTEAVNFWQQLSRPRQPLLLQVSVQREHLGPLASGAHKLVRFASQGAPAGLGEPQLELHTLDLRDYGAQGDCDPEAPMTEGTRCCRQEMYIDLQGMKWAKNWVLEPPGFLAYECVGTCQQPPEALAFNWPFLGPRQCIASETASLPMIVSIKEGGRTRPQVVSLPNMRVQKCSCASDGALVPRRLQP
Sequence of Albumin (Bos taurus) (P02769 whole entry, looked up): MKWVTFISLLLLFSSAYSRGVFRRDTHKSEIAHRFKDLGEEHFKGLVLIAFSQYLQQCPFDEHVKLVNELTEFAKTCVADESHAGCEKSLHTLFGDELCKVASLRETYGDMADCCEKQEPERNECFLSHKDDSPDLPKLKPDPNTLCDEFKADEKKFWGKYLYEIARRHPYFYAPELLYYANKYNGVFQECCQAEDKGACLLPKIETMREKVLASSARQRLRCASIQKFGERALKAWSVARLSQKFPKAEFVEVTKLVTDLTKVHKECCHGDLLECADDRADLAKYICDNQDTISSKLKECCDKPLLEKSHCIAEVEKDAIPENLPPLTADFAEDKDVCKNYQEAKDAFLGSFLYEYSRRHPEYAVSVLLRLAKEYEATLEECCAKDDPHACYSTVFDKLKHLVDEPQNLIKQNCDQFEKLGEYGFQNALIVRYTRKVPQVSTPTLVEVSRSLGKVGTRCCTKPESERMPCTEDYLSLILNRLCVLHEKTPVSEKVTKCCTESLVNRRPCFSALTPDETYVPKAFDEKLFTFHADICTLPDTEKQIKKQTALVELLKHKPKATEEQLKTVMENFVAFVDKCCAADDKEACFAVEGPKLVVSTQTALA

With `CO[C@H]1COC(=O)CC=C[C@@H](C)COC(=O)[C@H](CCSC)NC(=O)CC=C[C@@H]1C`, the composite z-score in experiment [1] was -0.467 and -0.849; in experiment [3], 1.6 and 1.71; in [4], -0.957 and -2.78; in experiment [5], -1.75 and -3.46; in experiment [6] it was -0.136 and -0.197; in [7], -0.138 and -0.34. Moreover, the composite z-score in experiment [8] is -0.385 and -0.754; in [9] it was 0.995 and 0.363; in experiment [10] it was -0.933 and -1.69; with Albumin (Bos taurus), -1.57 and -1.06; in experiment [12], 0.0311 and -0.0043; in experiment [13], -0.0942 and -0.0241. The composite z-score was -0.407 and -0.489 in experiment [14]; -0.335 and -0.552 in [15]; 0.383 and -1.41 in [16]; 0.982 and 1.31 in the experiment with Sam68 (KHDRBS1); 1.54 and 1.65 in experiment [17]; -0.773 and -2.15 in experiment [18]. Moreover, in experiment [2], the z-score was -0.0216 and -0.567. The composite Z-score in experiment [11] is 2.77 (inactive) and 1.61 (inactive).
For the compound `C=CCN1C(=O)[C@]2(O[C@H](CCn3cc(CCO)nn3)[C@@H]([Si](C)(C)c3ccc(OC)cc3)[C@@H]2C)c2cc(N3C(=O)c4cccc5cccc3c45)ccc21`, the composite z-score in experiment [1] was 1.33 and 0.725; in experiment [3], 0.238 and -0.0491; in experiment [4] it was 0.345 and 0.772; in experiment [5], -0.0218 and 0.227; in experiment [6], -0.0203 and 0.0079; in [7], 0.0048 and 0.14. In addition, the composite z-score was -0.136 and -0.0115 in experiment [8]; 1.11 and 0.749 in [9]; 0.334 and 0.366 in experiment [10]; 0.558 and 0.668 in the experiment with Albumin (Bos taurus); 0.0522 and 0.0259 in [12]; -0.106 and -0.162 in experiment [13]. The composite z-score in experiment [14] is 0.227 and 0.417; in experiment [15], 1.88 and 0.772; in experiment [16] it was 0.163 and -0.46; with Sam68 (KHDRBS1) it was 1.2 and 0.787; in experiment [17], 0.431 and 0.191; in [18], 1.08 and 1.06. The z-score in [2] is -5.11 and -5.13. Further, the composite Z-score in [11] is 0.729 (inactive) and 0.573 (inactive).
In the case of `CCOC(=O)NN=C1C[C@@H](O)[C@@H](O)[C@@H]2[C@@H]3C(=O)N(Cc4ccc5c(c4)OCO5)C(=O)[C@@H]3CC[C@@H]12`, the composite z-score in [1] is 0.431; in [3], -0.0145; in experiment [4] it was 0.257; in experiment [5] it was -0.727; in experiment [6] it was -0.006; in experiment [7] it was -0.0011. Besides, the composite z-score in experiment [8] was -0.252; in experiment [9], 0.629; in [10], 0.619; in the experiment with Albumin (Bos taurus), 0.397; in experiment [12] it was -0.141; in [13], -0.0349. The composite z-score is -0.158 in [14]; 0.257 in experiment [15]; -0.377 in experiment [16]; 0.789 in the experiment with Sam68 (KHDRBS1); 0.171 in [17]; 0.837 in experiment [18]. The z-score in experiment [2] was -0.398. The composite Z-score in [11] was 0.221 (inactive).
With `CCN1C(=O)[C@H]2[C@H]3[C@H](O)[C@H](O)CC(=NOC[C@@H](O)COCc4ccco4)[C@@H]3CC[C@H]2C1=O`, the composite z-score in [1] is -1.08 and -1.63; in experiment [3], 1.32 and 0.764; in [4] it was -1.05 and -0.872; in [5] it was -1.72 and -1.74; in experiment [6], -0.0721 and -0.232; in experiment [7], -0.145 and -0.138. Further, the composite z-score in experiment [8] was 0.0326 and -0.0236; in experiment [9], 0.205 and -0.291; in experiment [10] it was 0.0851 and -0.421; with Albumin (Bos taurus) it was -0.423 and 0.677; in experiment [12], -0.161 and -0.0026; in experiment [13], -0.17 and -0.234. In addition, the composite z-score in experiment [14] was -0.473 and 0.753; in [15], -0.945 and 0.351; in experiment [16], -0.0847 and -0.0256; with Sam68 (KHDRBS1), -0.368 and 0.0907; in experiment [17], 1.54 and 0.0802; in [18] it was -0.716 and 0.422. In addition, the z-score in [2] was 0.0085 and 1.42. The composite Z-score in experiment [11] is -1.03 (inactive) and -0.471 (inactive).
For `C=CCN(CCCC)C(=O)C(c1cccs1)N(C(=O)/C=C\C(=O)O)c1ccc(CCO)cc1` (stereo not given), the composite z-score in experiment [1] was -0.541 and -0.68; in experiment [3] it was -2.24 and -2.46; in experiment [4] it was -0.324 and -0.724; in experiment [5], 0.423 and 0.395; in experiment [6], -0.13 and -0.262; in experiment [7], -0.0904 and -0.276. Besides, the composite z-score in [8] is -0.0621 and -0.0827; in [9], 1.13 and -0.803; in experiment [10] it was 0.749 and -2.47; with Albumin (Bos taurus) it was -1.02 and -2.4; in experiment [12] it was -0.437 and -0.449; in [13], -0.171 and -0.202. In addition, the composite z-score in [14] is 0.864 and 0.861; in experiment [15] it was 0.0769 and -0.501; in experiment [16], 0.132 and -0.426; in the experiment on Sam68 (KHDRBS1), -0.798 and -1.53; in experiment [17], -1.26 and -4.41; in experiment [18] it was -1.83 and -1.63. Further, the z-score in [2] is -1.03 and 0.741. Besides, the composite Z-score in experiment [11] is 0.127 (inactive) and -0.0505 (inactive).
